# The panel holds about 79,000 compounds, 15% with a hit somewhere; the sample as a whole holds those more often. Unmarked numbers belong to inactive results. Active and inactive are the calls of the source. No stated cut-off is given here; in the data, active means growth inhibition above about 70%; inactive means the rest.
# Key:
# [1] = NCI Yeast Anticancer Drug Screen. Data for the rad50 strain (AID 155);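 further: 0% = growth of vehicle-only cultures of the same strain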; conditions: S. cerevisiae rad50 strain growth inhibition; at 50.0 µM; active compounds read high
# Summary of the method: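 Cells are treated with compound, grown, and their growth is then scored against vehicle-only cultures of the same repair-deficient yeast strain.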
# [2] = NCI Yeast Anticancer Drug Screen. Data for the mec2-1 strain (AID 157); conditions: S. cerevisiae mec2-1 strain, at 50.0 µM, active compounds read high
# Summary of the method: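 Test agents were screened against the mec2-1 yeast strain, with defined DNA repair or cell cycle alteration. Growth was scored as inhibition against vehicle-only controls.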
# [3] = NCI Yeast Anticancer Drug Screen. Data for the sgs1 mgt1 strain (AID 161);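 further: 0% = growth of cultures given vehicle only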; conditions: S. cerevisiae sgs1 mgt1 strain, at 50.0 µM, active compounds read high
# Summary of the method: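 Mutant yeast exposed to compound; growth scored against vehicle-only wells.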
# [4] = NCI Yeast Anticancer Drug Screen. Data for the cln2 rad14 strain (AID 165);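 further: 0% = growth equal to vehicle treated cultures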; conditions: S. cerevisiae cln2 rad14 strain, at 50.0 µM, active compounds read high
# Summary of the method: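 Growth of compound-exposed yeast (cln2 rad14 genotype) measured and expressed as inhibition relative to vehicle.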
# [5] = NCI Yeast Anticancer Drug Screen. Data for the bub3 strain (AID 167); conditions: S. cerevisiae bub3 mutant strain, at 50.0 µM, active compounds read high
# Summary of the method: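 Part of a panel of yeast mutants defective in DNA damage repair or cell cycle regulation. Each strain is grown with compound, and inhibition is calculated relative to solvent-treated cultures.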
# [6] = NCI Yeast Anticancer Drug Screen. Data for the mlh1 rad18 strain (AID 175); conditions: S. cerevisiae mlh1 rad18 strain growth inhibition; at 50.0 µM; active compounds read high
# Summary of the method: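 In this whole-cell yeast screen, a strain with altered DNA damage repair is challenged with compound, and its growth is measured against matched vehicle-treated controls.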
Compound,growth inhibition [1],growth inhibition [2],growth inhibition [3],growth inhibition [4],growth inhibition [5],growth inhibition [6]
N#Cc1cccc(C2SCc3nc4ccccc4n32)c1 (stereo unspecified),-1.1%,-8.9%,25.9%,23.1%,4.8%,18.1%
CCOC(=O)C(=Cc1ccc(Oc2ccccc2)cc1)C(=O)OCC,39.4%,-6%,22.1%,24.8%,6.1%,7%
CN(C)CC(Cc1ccccc1)c1ccccc1 (stereo unspecified),-19.9%,-10.9%,-18.6%,7.6%,-5.4%,-17.6%
O=C(OC1CCC2(CC1)N=NC1(CCC(OC(=O)c3ccccc3)CC1)S2)c1ccccc1 (stereo unspecified),-1.15%,18.3%,-2.25%,-7.6%,-1.1%,8.1%
CCOC(=O)c1c[nH]n(Cc2ccccc2)c1=O,12%,13.4%,2.95%,-23.2%,13.6%,-1.2%
CS(=O)(=O)OC1CC/C=C\CCC1OS(C)(=O)=O (stereo unspecified),1.3%,14.5%,12.3%,-9.35%,-15.4%,-15.6%
COc1ccc(/C=C\c2cc(OC)c(OC)c(OC)c2)cc1OC,5.2%,9.05%,-17.7%,3.05%,-13.1%,12%
NC(=O)CCCCCCCC(=O)O,-0.9%,-5.7%,-13.4%,1.45%,-10.6%,-22.9%
CCCCCC/C(CC(=O)CCC(=O)NCCc1ccccc1)=N\Nc1ccc([N+](=O)[O-])cc1[N+](=O)[O-],-0.2%,14.9%,-35.5%,34.2%,11.9%,-1.7%
O=C(O)CCCCl,12.3%,-7.8%,16.2%,13.7%,12.7%,26%
Cc1cc[n+](C2=C([O-])C3=C(C(=O)C2=O)C2c4ccccc4C3c3ccccc32)c(C)c1,98.5% (active),98.7% (active),98.8% (active),98.3% (active),90.2% (active),97.5% (active)
COc1ccc(-c2c(N)nc(=S)[nH]c2C(=O)O)cc1,-8.65%,9.85%,-9.15%,-21.2%,8.75%,-17.7%
CN(C)c1ccc(C=C2/C(=N\O)c3ccccc3/C2=N/O)cc1,-1.5%,38.1%,39%,-8.2%,34.2%,48.1%
COCCOCOC(C)(C)CCCCl,11.3%,24%,21.9%,-5.2%,-2.1%,-20%
O=C(Nc1ccc(Cl)c(Cl)c1)Oc1ccccc1Cl,-15.2%,-29.6%,-4.9%,-36%,-16.4%,-29.9%
CN(C)c1ccc(/C=C(\NC(=O)c2ccccc2)c2nn(C)c(=O)o2)cc1,-15.8%,-4.8%,-11.1%,-20.9%,-1.4%,-22.6%
Cc1ccc(NC(=O)c2ccccc2)cc1,3.75%,4.7%,-2.55%,-16%,2.05%,-0.3%
CC(C)(C)c1cc(C(C)(C)C)c(P(C(O[Si](C)(C)C)=C(c2ccccc2)c2ccccc2)C(O[Si](C)(C)C)=C(c2ccccc2)c2ccccc2)c(C(C)(C)C)c1,-14.7%,-8.45%,-3.7%,5.2%,-5%,15.2%

Compound,growth inhibition [1],growth inhibition [2],growth inhibition [3],growth inhibition [4],growth inhibition [5],growth inhibition [6]
COc1ccccc1NC(=O)C(=O)C(c1cnc2ccc([N+](=O)[O-])cc2n1)[N+](=O)[O-] (stereo unspecified),16.2%,-3.4%,6.3%,18.5%,7.6%,-0.2%
Fc1ccccc1-c1nc2ccccc2s1,45%,3.75%,19.3%,-3.45%,6.05%,28.3%
Cc1ccc2c(c1)CCC(=O)O2,11.4%,0%,-1.75%,-17.2%,10.4%,3.4%
C=CCOc1ccc(C2C(C(=O)OC)C(=O)CC(O)(c3ccccc3)C2C(=O)OC)cc1OC (stereo unspecified),-63.2%,-24.6%,-14.9%,-13.2%,-0.9%,-19.7%
Cc1ccc(-c2nc(-c3nccc4ccccc34)oc2-c2ccccc2)cc1,-6%,0.45%,-45.4%,-28.4%,-29.7%,5.2%
CCC(=O)OCCCCC1CCCO1 (stereo unspecified),9.35%,5.4%,2.25%,2.75%,12.3%,4.4%
N#CC1=C(Nc2ccccc2)SC(c2cccs2)NC1=O (stereo unspecified),12.4%,4.7%,20.6%,16.5%,11.9%,23.2%
Cc1ncc([N+](=O)[O-])n1CCNC(=O)CCn1ccnc1[N+](=O)[O-],10.2%,-43.7%,-49.6%,1.1%,-18.7%,-22.9%
Cc1ccc(C)c(NC(=O)C(=O)CC(=O)c2cccc3ccccc23)c1,-15.8%,-33.1%,2.05%,17.1%,-20.8%,-21.1%
CNC(=O)c1ccccc1C(=N)c1ccccc1,-12.6%,-5.4%,-11.2%,-8.05%,-9.65%,-8.35%
CC(=O)OCCOCNC(=S)N/N=C(\C)c1cccs1,10.3%,-13.6%,4.8%,34.1%,4.3%,-8.95%
Cc1ccc(S(=O)(=O)OCC2CC=CCC2COS(=O)(=O)c2ccc(C)cc2)cc1 (stereo unspecified),5.4%,-8.2%,-9.75%,-15.2%,6%,28.8%
COC(=O)C1(CC(=O)CC(=O)CC2(C(=O)OC)NC(=S)NC(=O)C2C#N)NC(=S)NC(=O)C1C#N (stereo unspecified),-17.4%,19.9%,-24.6%,4.05%,5.55%,13.8%
CC(=O)Oc1ccc(OC(C)=O)c(C(=O)O)c1,15.1%,-2.65%,2.9%,-39.3%,-2.3%,17.4%
NC(=S)N/N=C\c1nccc2ccsc12,10.4%,-5.7%,-9.35%,-29.9%,-0.05%,2.7%
CCCCCCCCCCCCCCCCCCNC(=S)/N=C\C(C(=O)Nc1ccccc1C)=C(/C)O,-9.8%,-11.8%,5.85%,0.55%,-21.4%,-5.65%
O=C1OC(=O)C2C1C1CCC2C1(c1ccccc1)c1ccccc1 (stereo unspecified),22.5%,-0.95%,31.4%,-4.7%,-0.05%,-2.85%
CCC(C)CCC(N)C(=O)O (stereo unspecified),2.3%,11.4%,-3.95%,-0.1%,2%,1.75%

# From PubChem BioAssay (NCI)
